These results are taken from PubChem BioAssay AID1460 (National Center for Advancing Translational Sciences (NCATS), 2008).

The campaign covered roughly 270,000 compounds. About 5,800 (2.1%) were called active. Not shown: some 16% with an inconclusive outcome. The entries come from a sample that favours actives as a whole. Unmarked numbers belong to inactive results. The call rests on the fitted dose curve; in most records, active means well fitted inhibition curve with a large enough effect; inconclusive means small, poorly fitted or top-dose-only effect; inactive means flat fitted curve, though single readings scatter.
On the % scale 0 is the no-effect control and ±100 the full control effect; potency means the concentration at half of the fitted maximal effect.

Sequence of Microtubule-associated protein tau (Homo sapiens) (P10636 561-689 P618L limits assumed): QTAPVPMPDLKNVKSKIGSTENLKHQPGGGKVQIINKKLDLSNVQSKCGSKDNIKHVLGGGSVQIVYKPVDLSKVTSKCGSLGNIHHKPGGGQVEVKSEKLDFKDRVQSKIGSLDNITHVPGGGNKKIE

This experiment has as its target Microtubule-associated protein tau (Homo sapiens) (UniProt P10636). Nature of the experiment: qHTS for Inhibitors of Tau Fibril Formation, Thioflavin T Binding. Further: nearly all actives have a fitted effect of over 55% in size. The following applies: recombinant tau K18 P301L, heparin-induced fibrillization, ThT fluorescence; series mostly up to 57.4 µM; activity, negative = inhibition: at the top concentration. The procedure, abridged:
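Fibril formation assay: tau K18 P301L at 15 uM with trace Alexa 594 label, heparin inducer 20 uM, pH 7 sodium acetate buffer, 37 C for 6 hr; endpoint ThT signal.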
A general note: Quantitative high-throughput screening tests each substance at several concentrations.
For `O=C(C1CCC(Cn2c(=O)c3sccc3n(Cc3ccccc3F)c2=O)CC1)N1CCCCC1` (centres undefined), the “activity, negative = inhibition” value was -8.56%.
As to `COc1ccc(-c2nc(SCC(=O)N3CCCCC3C)n[nH]2)cc1` (centres undefined), the “activity, negative = inhibition” value is -11.1%.
Regarding `N#C/C(=C\C1=C(N2CCOCC2)C(=C\c2ccccc2)/CC1)C(=O)Nc1ccccc1F`, the Potency is 3.16 µM (active).
Turning to `CN1/C(=C\C=C2\N=C(c3ccc(F)cc3)OC2=O)C(C)(C)c2ccccc21`, the Potency was 28.2 µM (active).
For `CCN1CCN(c2cc(C)c3cc(NC(=O)c4cc(Cl)ccc4OC)ccc3n2)CC1`, the Potency is 14.1 µM (active).
Take `Oc1ccc2ccccc2c1N=Nc1nccs1`: the Potency is 7.94 µM (active).
As to `CCC(=O)Nc1ccc(C)cc1-c1nc2ccccc2n(Cc2ccccc2)c1=O`, the “activity, negative = inhibition” value was 4.56%.
For the compound `Cc1ccc2c(c1)N(C(=O)CCC(=O)NCc1ccccc1F)CC(C)O2` (centres undefined), the “activity, negative = inhibition” value was 3.16%.
`Nc1nc(-c2sc3nc4c(cc3c2N)CCCC4)nc(N2CCOCC2)n1`: the Potency is 3.55 µM (active).
For the compound `CCc1ccc(NC(=O)C2CCCN2S(=O)(=O)c2ccc3nc(-c4ccccc4)[nH]c3c2)cc1` (centres undefined), the “activity, negative = inhibition” value was -0.653%.
On the same count and under the same terms, to `Cc1ccc2c(c1)c1c(c(=O)n(-c3ccccc3)c(=O)n1CC(=O)c1ccc(Cl)cc1)n2C` belongs 2.43%; to `CCc1cccc(NC(=O)c2cnc(N3CCOCC3)c3ccccc23)c1`, -10.2%; to `Cc1cc(Oc2ccccc2)nc(N2CCOCC2)n1`, -5.46%.
With `Cc1ccc(Cn2c(=O)n(Cc3nc(-c4ccccc4)no3)c(=O)c3cc4c(cc32)OCO4)cc1`, the “activity, negative = inhibition” value was -8.07%.
Same read-out and setting: to `COc1ccc2oc(=O)c(C(=O)O)cc2c1` belongs -0.466%.
Turning to `NC1=NC(c2cc(F)cc(F)c2)n2c(nc3ccccc32)N1` (centres undefined), the “activity, negative = inhibition” value was -4.05%.
On to `O=C(CSc1nc2c(c(=O)[nH]1)CN(Cc1ccc(F)cc1)CC2)Nc1ccccc1Cl`, for which the “activity, negative = inhibition” value is -3.93%.
Still for that read-out and setting: then `CN(C(=O)CSc1nnc(NC(=O)Nc2ccccc2)s1)c1ccccc1`, with 2.89%.
As for `O=C(NCc1ccccc1)c1ccc2c(c1)nc1n2CCCCC1`, the “activity, negative = inhibition” value was -5.97%.
For `COc1ccc(-c2nc(Cn3c(=O)cc(C)c4c(C)nn(-c5ccccc5)c43)c(C)o2)c(OC)c1`, the “activity, negative = inhibition” value is -0.776%.
With `COC(=O)c1ccc2c(c1)N(CC(=O)Nc1ccc(C)c(C)c1)C(=O)c1ccccc1S2`, the “activity, negative = inhibition” value was 0.44%.
As for `CNc1nc(-c2ccccc2OC)nc2ccccc12`, the “activity, negative = inhibition” value was -7.91%.
Regarding `Cc1ccnc(SCC(N)=O)n1`, the “activity, negative = inhibition” value is -5.04%.
With `Cc1cc(C)n(-c2ccc(C(=O)O)cc2[N+](=O)[O-])n1`, the “activity, negative = inhibition” value is 2.36%.
Consider `CCOC(=O)c1c(C)oc2nc(C)nc(N(CC(C)C)CC(C)C)c12`, for which the “activity, negative = inhibition” value was -13.6%.
Turning to `Cc1nonc1C(=O)N/N=C/c1ccc(O)cc1`, the “activity, negative = inhibition” value is -13.5%.
Still for that read-out and setting: to `CCN(CC)S(=O)(=O)c1ccc(C(=O)N=c2sc3cccc(OC)c3n2C)cc1` belongs 2.64%.
For the compound `O=C(CN1C2=NCCN2c2ccccc21)c1cccs1`, the “activity, negative = inhibition” value was 2.91%.
For `COc1ccc(C2C(=O)N(C3CCCCC3)CC(=O)N2Cc2ccccc2Cl)cc1OC` (centres undefined), the “activity, negative = inhibition” value is 2.26%.
In the case of `COc1ccc(NC(=O)Nc2cccc(-c3noc(C)n3)c2)cc1`, the “activity, negative = inhibition” value was -6.06%.
Take `Cc1ccc(CCNC(=O)c2ccc(CNS(=O)(=O)c3ccc(C)cc3)cc2)cc1`: the “activity, negative = inhibition” value was -7.58%.
With `CCOC(=O)c1c(S(=O)(=O)N2CCCC(C(=O)NCc3cccc(C)c3)C2)c(C)n(C)c1C` (centres undefined), the “activity, negative = inhibition” value is 12%.
For `CCN1CCN(c2ncc3c(n2)CC(c2ccccc2O)CC3=O)CC1` (centres undefined), the “activity, negative = inhibition” value was -2.07%.
`Cc1cc(/C=N/Nc2ccc([N+](=O)[O-])cn2)c(C)n1-c1cccc(C(=O)O)c1`: the Potency was 2.82 µM (active).
Regarding `COc1ccc(C(=O)c2oc3ccccc3c2NC(=O)COc2cccc(C)c2)cc1`, the “activity, negative = inhibition” value was -2.19%.
As to `COc1ccc(-c2cc(C(=O)NCc3cc(OC)c(OC)c(OC)c3)[nH]n2)cc1`, the “activity, negative = inhibition” value is -1.22%.
Still for that read-out and setting: to `Cc1ccc(C(=O)N2CCc3cc(CNC(=O)c4ccc(Br)cc4)ccc32)cc1` belongs -15.5%; to `O=C(Nc1c2c(nc3ccccc13)CCCC2)c1ccccc1Br`, -1.43%.
With `COC(=O)C1=C(C)NC(=O)NC1/C=C/c1ccccc1` (centres undefined), the “activity, negative = inhibition” value was -3.02%.
For `CCOc1ccc2nc(NC(=O)c3cc([N+](=O)[O-])ccc3N3CCOCC3)sc2c1`, the Potency is 3.16 µM (active).
Consider `COc1cccc(C(=O)NCc2ccc3c(c2)CCN3C(=O)c2ccncc2)c1`, for which the “activity, negative = inhibition” value is -1.82%.
With `O=[N+]([O-])c1ccc(N/N=C/c2ccccc2)cc1`, the Potency is 3.55 µM (active).
On to `CNc1ccc(-c2nc(-c3ccccc3C)no2)cc1[N+](=O)[O-]`, for which the “activity, negative = inhibition” value is 1.98%.
For `O=C(Nc1ccc(C(=O)OCc2cc(=O)n3nc(C4CC4)sc3n2)cc1)c1ccc(F)cc1`, the “activity, negative = inhibition” value is 6.18%.
Take `COc1cc(C(=O)NCCS(=O)(=O)N2CCN(c3ccccc3)CC2)cc(OC)c1OC`: the “activity, negative = inhibition” value is 3.32%.
On to `COc1cc(=O)[nH]c(=O)n1C(=O)Cc1ccccc1`, for which the “activity, negative = inhibition” value is -6.37%.
With `NS(=O)(=O)c1ccc2nc(NC(=O)COc3ccccc3)sc2c1`, the “activity, negative = inhibition” value was 1.18%.
Regarding `CCOc1ccc(NC(=O)C2CCN(S(=O)(=O)c3cc(-c4noc(C)n4)ccc3C)CC2)cc1`, the “activity, negative = inhibition” value is -3.68%.
`N#C/C(=C\c1ccc(N2CCOCC2)o1)C(=O)N1CCOCC1`: the “activity, negative = inhibition” value was -14.6%.
